GLP-1R agonist: agonists of human GLP-1 receptor | P43220 | HEK293 GLP-1R CRE-luciferase, luminescence, 4-6 h; cells express a hypersensitive GLP-1R form | Potency, µM (top dose mostly 45.6 µM), for inactives: at the highest dose activation, hits mostly activators | actives 0.007% (n = 380,000); also: potency is read from the fitted curve at half-maximal effect; % of control where 0% means no effect
Target sequence (P43220 whole entry, looked up): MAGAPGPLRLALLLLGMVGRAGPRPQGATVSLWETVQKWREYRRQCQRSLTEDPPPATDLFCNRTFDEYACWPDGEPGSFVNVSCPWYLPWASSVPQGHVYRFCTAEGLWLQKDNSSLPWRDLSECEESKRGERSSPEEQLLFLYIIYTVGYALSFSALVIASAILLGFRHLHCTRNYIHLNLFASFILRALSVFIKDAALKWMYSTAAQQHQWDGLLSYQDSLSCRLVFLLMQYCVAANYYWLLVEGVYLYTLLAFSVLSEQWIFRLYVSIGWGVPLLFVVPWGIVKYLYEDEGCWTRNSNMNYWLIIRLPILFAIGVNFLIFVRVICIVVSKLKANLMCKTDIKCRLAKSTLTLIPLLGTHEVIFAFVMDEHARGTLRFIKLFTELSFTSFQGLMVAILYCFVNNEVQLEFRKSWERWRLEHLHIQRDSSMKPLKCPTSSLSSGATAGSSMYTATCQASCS
GLP1R inv ag: GLP-1 receptor (human) inverse agonism | HEK293 GLP-1R CRE-luciferase, luminescence, 24 h; GLP-1R form is constitutively active | actives 1.6% (n = 410,000) | P43220 | Potency, µM (doses to about 38.3 µM), for the others: at the highest dose activity change, negative = inhibition, most hits filed as inhibitors; also: potency is read from the fitted curve at half-maximal effect; % is scaled to controls: 0 for no effect and ±100 for the full control effect; nearly all actives have a fitted effect of over 55% in size
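Readout was luciferase luminescence, measured 12 min after detection reagent at room temperature. Beforehand, GLP-1R reporter HEK293 cells had sat 12 h, then received compounds for 24 hr at 37 deg C.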
HEK293 tox: cytotoxicity counter-screen for GLP-1 receptor inverse agonists; AID 624418; Potency, µM (titrated, usually from 38.3 µM), without a hit: top-dose activity change, negative = inhibition, actives largely listed as inhibitors; actives 0.13% (n = 410,000); HEK293 cAMP-luciferase reporter cells, luminescence, 24 h;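 also: loss of luciferase light is scored as toxicity; potency is read from the fitted curve at half-maximal effect; % is scaled to controls: 0 for no effect and ±100 for the full control effect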
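Seeding density was 200 cells/uL; after overnight-length (12 h) culture, 23 nL compounds went on for 24 h at 37 °C. Readout used a luciferase detection reagent, luminescence taken after 12 min at room temperature.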
p53 reactivation: mutant p53 re-activation in reporter cells; H1299 p53-A138V BP100-luciferase reporter, luminescence, 24 h; Potency, µM (series often up to 92.2 µM), for the others: at the top dose activity change, positive = activation, most hits filed as activators; actives 0.063% (n = 320,000); also: potency is read from the fitted curve at half-maximal effect; % of control where 0% means no effect; nearly all actives have a fitted effect of over 45% in size
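p53-null H1299 cells stably carrying temperature-sensitive p53-A138V and a BP100-luciferase reporter were pinned with compounds (4-point, 1:5 series) and held 24 hrs at 37 deg C. Luminescence was read 10 min after detection reagent.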
ClpP mod: qHTS Assay for Activators of ClpP. ATP-dependent Clp protease proteolytic subunit (Bacillus subtilis (strain 168)), P80244. AID 651965, 2013. actives 1.9% (n = 340,000). purified B. subtilis ClpP, FRET peptide cleavage, 20 min. Potency, µM (titrated, usually from 57.5 µM), without a hit: top-dose activity change, negative = active; active = well fitted falling curve with a large enough effect; inconclusive = small, poorly fitted or top-dose-only effect; inactive = no such curve, though single readings can be large or run the other way; also: potency is read from the fitted curve at half-maximal effect; the source files actives as falling curves though it sought activators and does not explain the sign; nearly all actives have a fitted effect of over 65% in size
Target sequence (P80244 whole entry, looked up): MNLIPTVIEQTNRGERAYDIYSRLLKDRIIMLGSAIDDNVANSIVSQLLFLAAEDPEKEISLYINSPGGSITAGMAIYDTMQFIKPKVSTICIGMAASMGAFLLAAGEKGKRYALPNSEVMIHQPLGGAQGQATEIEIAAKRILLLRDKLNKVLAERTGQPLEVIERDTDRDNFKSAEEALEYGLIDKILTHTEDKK
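ClpP 10 microg/mL final, pH 8 Tris/KCl buffer with BSA, glycerol, Tween-20; compound pinned in; FRET-FV substrate; RT 20 min; Ex320/Em430; ΔFRET vs ADEP 5.8 microM, DMSO, no enzyme.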
LDHA inh: LDHA (human) enzyme inhibition; P00338; purified LDHA, NADH/diaphorase-resazurin fluorescence; stronger effect = lower value; activity change, % (values are at about 110 or 230 µM); actives 0.15% (n = 480,000); AID 1347041; in the data active = activity change below about -30%; inconclusive = mostly about -25% to -30%;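 also: plate controls were DMSO wells for no effect and wells without enzyme for full effect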
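Remaining NADH was detected by diaphorase (0.133 mg/mL) converting 37 µM resazurin to fluorescent resorufin, read at 0 and 20 minutes. The preceding 5-minute room-temperature reaction used 2 nM LDHA, 0.2 mM sodium pyruvate and 0.06 mM NADH at pH 7.4.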
Active calls of the source: *; ? = inconclusive; nt = no result given. Shown are actives, neighbours in structure and some others; about 2.9% of the full set was active somewhere. Unless noted, calls follow the shape of the dose curve; as a rule, active = well fitted curve in the direction sought with a large enough effect; inconclusive = small, poorly fitted or top-dose-only effect, or another doubt; inactive = no such curve, though single readings can be large; an effect the other way counts as inactive or inconclusive.

SMILES	GLP-1R agonist	GLP1R inv ag	HEK293 tox	p53 reactivation	ClpP mod	LDHA inh
Cc1cc(-c2ccccc2)[nH]c(=O)c1S(=O)(=O)c1ccccc1	-4%	16%	0%	-4%	14µM*	-4
COc1cc2ccccc2cc1C(=O)N1CCN(C(C)=O)CC1	3%	5%	1%	-2%	?	-9
COc1cc(/C=C(\CC(=O)O)c2nc3ccccc3s2)ccc1OCC(=O)Nc1ccccc1F	13%	0%	-4%	nt	-26%	-35*
CC(C)N(C(=O)c1nn(C)c2c1CSc1ccccc1-2)C1CCCCC1	7%	10µM*	-12%	-4%	-2%	0
CSc1ccc(CCNC(=O)CCc2c(C)nc3c(c(C)nn3-c3ccccc3)c2C)cc1	nt	15%	3%	nt	-6%	-1
Cc1sc(NC(=O)c2ccco2)c(CN2CCCCC2)c1C	0%	6.3µM*	3%	9%	2%	1
COc1cccc(CN(C)C(=O)c2cc(-c3cccs3)nc3ccccc23)c1	3%	6.3µM*	?	-9%	32µM*	-8
CC1CCN(CC(=O)Nc2ccc(N3CCCCCC3)cc2)CC1	23%	2.8µM*	-27%	-3%	nt	0
CCN(CC)CCNC(=O)c1c(O)c2cccc3c2n(c1=O)CCC3	0%	4.5µM*	?	7%	?	15
O=C(NN=C1CCCCCCC1)c1ccc(F)cc1	6%	-18%	-11%	17%	nt	-5
Oc1c(C(c2ccccc2)N2CCN(Cc3ccccc3)CC2)sc2ncnn12 (centres undefined)	-2%	0%	0%	4%	-1%	-7
CCOC(=O)NNC(=O)c1[nH]c2ccc(Br)cc2c1-c1ccccc1	-1%	10µM*	?	-7%	-12%	-11
CCN(CC)CCn1c(=N)n(CC(O)COc2cccc(C)c2)c2ccccc21 (centres undefined)	7%	?	?	-10%	nt	-2
COc1cccc(-n2c(SCC(N)=O)nnc2-c2ccco2)c1	0%	3%	6%	-35%	32µM*	-7
O=C(NCc1ccccc1)c1ccc(CN2CCC(Cc3ccccc3)CC2)cc1	7%	10µM*	-13%	1%	0%	0
CCOP(=O)(OCC)C(Nc1ccccc1)c1ccc2c(c1)OCO2 (centres undefined)	-3%	?	-13%	-1%	0%	-3
CC1=C(C(=O)OCCOC(C)C)C(c2cccnc2)C2=C(CCCC2=O)N1 (centres undefined)	15%	7%	24%	-14%	?	-3
Fc1ccc(N/N=C/c2ccc(F)c(F)c2)c(F)c1	nt	nt	nt	nt	nt	6
CC1Cc2ccccc2N1C(=O)CSc1nnc(N)s1 (centres undefined)	3%	?	0%	-14%	0%	-3
CCc1ccc(-c2cc(C(=O)N/N=C/c3c[nH]c4ccccc34)[nH]n2)cc1	-2%	?	-25%	-4%	-29%	-5
CCCc1ccc(-c2cc(C(=O)NCCc3ccc(S(N)(=O)=O)cc3)c3ccccc3n2)cc1	1%	-3%	-15%	1%	32µM*	-15
COc1cc(-c2nc3ccc(Cl)cn3c2Nc2ccccc2)cc(OC)c1O	nt	nt	nt	nt	nt	12
Cc1[nH]c2ccccc2c1C(=O)CN1C(=O)NC(C)(c2ccc(Cl)cc2Cl)C1=O (centres undefined)	17%	13µM*	?	-10%	2%	2
Cc1ncc(CO)c(/C=N/NC(=O)c2ccc(O)cc2)c1O	-8%	18%	187%	14%	?	5
COc1cc(/C=N/Nc2ccc(S(N)(=O)=O)cc2[N+](=O)[O-])cc(OC)c1O	10%	7%	-18%	-1%	1%	-2
SMILES	GLP-1R agonist	GLP1R inv ag	HEK293 tox	p53 reactivation	ClpP mod	LDHA inh
Cc1nnc(NC(=O)COc2ccc3c(C)cc(=O)oc3c2)s1	0%	11%	1%	0%	1%	8
C=CCN1C(=O)C2(c3ccccc31)C1CCCC=C1C(C#N)=C(N)C2(C#N)C#N (centres undefined)	-2%	4.5µM*	-2%	-2%	2%	6
COc1cccc(-c2sc3ccc(OC)cc3c2-c2ccc(O)cc2)c1	4%	?	10%	-3%	28µM*	0
N=c1c2c(-c3ccccc3)c(-c3ccccc3)n(Cc3ccco3)c2ncn1CCCO	5%	?	?	-8%	nt	-6
CCCC(=O)Nc1ccc2c(c1)c1ccccc1n2CC	1%	-19%	6%	1%	?	-13
Cc1cccc2[nH]c3c(=O)n(CCN4CCNCC4)cnc3c12	-6%	-26%	15%	-2%	?	0
COc1cc2c(cc1OC)CN(C(=O)c1sccc1C)CC2	6%	34%	20%	-1%	28µM*	-6
CCC1(C)Cc2ccccc2-c2nc(NCCCO)n(-c3ccccc3)c(=O)c21 (centres undefined)	8%	-1%	-10%	-5%	3.5µM*	0
Cc1nn(CC(=O)Nc2ccc(N3CCCC3)cc2)c(=O)c2ccccc12	nt	nt	nt	nt	nt	-7
CCCCNC(=O)NC1(C(F)(F)F)Oc2ccccc2O1	-23%	4%	-13%	10%	-2%	0
O=C(O)CCc1nn2c3ccccc3nc2n(CCN2CCCCC2)c1=O	5%	13%	50%	-3%	18µM*	-2
COc1ccc(CC(=O)N2CCN(c3ccccn3)CC2)cc1	-9%	2%	-16%	8%	20µM*	-4
COC(=O)c1ccc(COC(=O)CCc2nc3ccccc3[nH]c2=O)cc1	nt	nt	nt	nt	nt	2
Cc1ccc(C(=O)NC2C3CC4CC(C3)CC2C4)cc1C (centres undefined)	nt	nt	nt	nt	nt	6
CCc1nc(C)ccc1OCC(=O)O	-19%	2%	-14%	19%	-17%	-7
CCN(CC)c1ccc(/C=N/NC(=O)Nc2ccccc2)cc1	14%	?	-21%	?	4%	1
Cn1c2ccc(F)cc2c2ncn(Cc3ccccn3)c(=O)c21	20%	68%	4%	-4%	0%	-7
Cc1cc(C)c2c(CN3CCN(Cc4ccccc4)CC3)cc(=O)oc2c1C	11%	?	6%	2%	-2%	1
CCOc1[nH]n(-c2ccccc2)c(=O)c1C=Nc1ccccc1	8%	?	-35%	3%	2%	-1
COc1ccc2oc(C(=O)N3CCN(C(c4ccccc4)c4ccccc4)CC3)c(C)c2c1	11%	5.6µM*	1%	-5%	nt	-14
